Test results as given in article PMC8136818, “Evolving origin-of-transfer sequences on staphylococcal conjugative and mobilizable plasmids—who’s mimicking whom?”.

B1: ossB49 (dsDNA)
DNA 1: CCGATGATAGCAAATT
DNA 2: AATTTGCTATCATCGG
B2: OT408 For/Rev_17 (dsDNA)
DNA 1: CCCACCTTTTTAATAGGTGGCAAATTTCCC
DNA 2: GGGAAATTTGCCACCTATTAAAAAGGTGGG
B3: ossA408-12 (dsDNA)
DNA 1: TTATAGGCGCCAAATA
DNA 2: TATTTGGCGCCTATAA
B4: ossA408 (dsDNA)
DNA 1: TTATAGGCGCCTAATA
DNA 2: TATTAGGCGCCTATAA
B5: ossA408-8 (dsDNA)
DNA 1: TTATAGGGGCCTAATA
DNA 2: TATTAGGCCCCTATAA
B6: OTUNa For/Rev_17 (dsDNA)
DNA 1: TTATAAAATGGGTACATATTTCCCTTATGC
DNA 2: GCATAAGGGAAATATGTACCCATTTTATAA
B7: OT408 For/Rev_18 (dsDNA)
DNA 1: TAATAGGTGGCAAATTTCCCTTATGCTCTT
DNA 2: AAGAGCATAAGGGAAATTTGCCACCTATTA
B8: ossA408-10 (dsDNA)
DNA 1: TTATAGGCGGCTAATA
DNA 2: TATTAGCCGCCTATAA
B9: OTUNa For/Rev_8 (dsDNA)
DNA 1: TGTCACAAAAGTGTGACAATTTAATTTTTG
DNA 2: CAAAAATTAAATTGTCACACTTTTGTGACA
B10: OTUNa For/Rev_12 (dsDNA)
DNA 1: AAGATAAATGTTTAAAACCCTTGAAATATC
DNA 2: GATATTTCAAGGGTTTTAAACATTTATCTT
B11: OT408 For/Rev_8 (dsDNA)
DNA 1: AATATATAGGGGTACATTTTGGGTACAAAA
DNA 2: TTTTGTACCCAAAATGTACCCCTATATATT
B12: OTUNa For/Rev_9 (dsDNA)
DNA 1: GTGTGACAATTTAATTTTTGTGACCCCCAT
DNA 2: ATGGGGGTCACAAAAATTAAATTGTCACAC
B13: ossA408-5 (dsDNA)
DNA 1: TTATTGGCGCCTAATA
DNA 2: TATTAGGCGCCAATAA
B14: OTUNa For/Rev_7 (dsDNA)
DNA 1: CAATATATTGTGTCACAAAAGTGTGACAAT
DNA 2: ATTGTCACACTTTTGTGACACAATATATTG
B15: OT408.5 (dsDNA)
DNA 1: CGGTTTTATAGGCGCCTAATAAAAACCTCT
DNA 2: AGAGGTTTTTATTAGGCGCCTATAAAACCG
B16: OTUNa For/Rev_11 (dsDNA)
DNA 1: TGACCCCCATAAGATAAATGTTTAAAACCC
DNA 2: GGGTTTTAAACATTTATCTTATGGGGGTCA
B17: OT408 For/Rev_15 (dsDNA)
DNA 1: AAATGTCTGGCTTCGCCAGACCCACCTTTT
DNA 2: AAAAGGTGGGTCTGGCGAAGCCAGACATTT
B18: ossA408-15 (dsDNA)
DNA 1: TTATAGGCGCCTAAAA
DNA 2: TTTTAGGCGCCTATAA
B19: ossA408-9 (dsDNA)
DNA 1: TTATAGGCCCCTAATA
DNA 2: TATTAGGGGCCTATAA
B20: ossA408 G6C (dsDNA)
DNA 1: TTATACGCGCCTAATA
DNA 2: TATTAGGCGCGTATAA

Molecular target: T1, SmpOSep (Staphylococcus epidermidis VCU120)
T1 chain: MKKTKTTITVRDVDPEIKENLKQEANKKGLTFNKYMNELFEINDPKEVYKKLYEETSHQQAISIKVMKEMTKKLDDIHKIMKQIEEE
Experiment: SPR (ReDCaT); 250 mM NaCl; 10 mM HEPES, 3 mM EDTA, 0.05% Tween 20, NaCl 150 mM (SmpO49 screens), 300 mM (SmpO45, SmpO408, SmpOUNa screens) or 250 mM (Table S4); pH and temperature not stated; protein 1 uM; high values mean tight binding
Conditions: protein: recombinant; tags: His6-TEV, cleaved; chain copies: 4

With B1 the binding signal was 0.6 %Rmax.

Molecular target: T2, SmpO408 (Staphylococcus aureus M0408)
T2 chain: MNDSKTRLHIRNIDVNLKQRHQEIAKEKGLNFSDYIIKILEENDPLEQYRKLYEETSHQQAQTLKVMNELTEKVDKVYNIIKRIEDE
Experiment: SPR (ReDCaT); 300 mM NaCl; 10 mM HEPES, 3 mM EDTA, 0.05% Tween 20, NaCl 150 mM (SmpO49 screens), 300 mM (SmpO45, SmpO408, SmpOUNa screens) or 250 mM (Table S4); pH and temperature not stated; protein 1 uM; high values mean tight binding
Conditions: protein: recombinant; tags: His6-TEV, cleaved; chain copies: 4
Summary of the method: (§1)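 Protein with its tag removed was produced in E. coli BL21(DE3)pLysS and purified by nickel-affinity and then size-exclusion chromatography. On a Biacore T200 SA chip with reusable DNA capture, OriT oligonucleotides were captured at 1 μM on Fc2 and a linker alone on Fc1, and protein at 1 μM was injected at 30 μl/min with 60 s contact and 60 s dissociation in 10 mM HEPES, 300 mM NaCl, 3 mM EDTA, 0.05% Tween 20. DNA binding is given as %Rmax.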

In order of rising binding signal:
1. B11  5.29 %Rmax
2. B19  6.86 ± 1.04 %Rmax
3. B5  7.62 ± 1.09 %Rmax
4. B17  14.3 %Rmax
5. B20  35.5 ± 2.44 %Rmax
6. B8  48.1 ± 2.02 %Rmax
7. B7  60.1 %Rmax
8. B18  63 ± 1.28 %Rmax
9. B4  63.9 ± 1.02 %Rmax
10. B2  64.6 %Rmax
11. B13  67.9 ± 1.54 %Rmax
12. B3  68.3 ± 1.07 %Rmax
13. B15  109 %Rmax

Molecular target: T2, SmpO408
Experiment: SPR (ReDCaT); 250 mM NaCl; 10 mM HEPES, 3 mM EDTA, 0.05% Tween 20, NaCl 150 mM (SmpO49 screens), 300 mM (SmpO45, SmpO408, SmpOUNa screens) or 250 mM (Table S4); pH and temperature not stated; protein 1 uM; high values mean tight binding
Conditions: protein: recombinant; tags: His6-TEV, cleaved; chain copies: 4

B4 gave a binding signal of 52.8 %Rmax.

Molecular target: T3, SmpOUNa (plasmid pC02)
T3 chain: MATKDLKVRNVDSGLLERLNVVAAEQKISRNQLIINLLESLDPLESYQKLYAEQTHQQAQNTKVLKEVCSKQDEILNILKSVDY
Experiment: SPR (ReDCaT); 300 mM NaCl; 10 mM HEPES, 3 mM EDTA, 0.05% Tween 20, NaCl 150 mM (SmpO49 screens), 300 mM (SmpO45, SmpO408, SmpOUNa screens) or 250 mM (Table S4); pH and temperature not stated; protein 1 uM; high values mean tight binding
Conditions: protein: recombinant; tags: His6-TEV, cleaved; chain copies: 4
Summary of the method: as §1

In order of falling binding signal:
1. B12  53.342 ± 0.0463 %Rmax
2. B16  18.2 ± 1.39 %Rmax
3. B9  17 ± 0.439 %Rmax
4. B6  9.96 ± 0.667 %Rmax
5. B14  3.471 ± 0.00557 %Rmax
6. B10  1.56 ± 0.168 %Rmax
